Screens from PubChem.
An excerpt weighted towards active compounds, which were near 1.6% of everything screened.
PrP 5UTR inh: inhibition of PrP 5' UTR reporter expression. inhibition, % (concentration not given with the values). 340,000 compounds, 0.35% hits. cell-based PrP 5' UTR mRNA reporter, plate reader; in the data active = inhibition above about 52%; also: 0 = median of the neutral control wells
SSB-PriA inh: blocks PriA binding to SSB C-terminal tail | inhibition, % at 33 µM | 430,000 compounds, 0.6% hits | AlphaScreen SSBct-PriA binding, biotinylated peptide | AID 1272365; in the data active = inhibition mostly above about 37%, no sharp cut-off; inactive = mostly below about 20%;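 also: plate controls were negative control peptide for no effect and reference peptide for full effect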
BH1578 lux ind: inducers of Vibrio cholerae quorum light production without autoinducers; V. cholerae BH1578 lux reporter, luminescence, 6 h; activation, % at 18.7 µM; 350,000 compounds, 0.16% hits; in the data active = activation mostly above about 9.7%, no sharp cut-off
SARS 3CLpro inh: SARS-CoV 3CLpro protease inhibition. P0C6X7. recombinant SARS-CoV 3CLpro, quenched FRET peptide cleavage. inhibition, % at 6 µM. 290,000 compounds, 0.14% hits. AID 1706; in the data active = inhibition above about 12%
PrPC TRFRET: inhibitors of human cell surface prion protein PrPC. P04156. 370,000 compounds, 0.43% hits. TR-FRET read-out. inhibition, % at 13.8 µM; in the data active = inhibition above about 24%; also: 0% = median of the test wells and 100% = reference compound wells
PfHsp40 rescue: restores yeast growth despite PfHsp40 toxicity. S. cerevisiae expressing PfHsp40, growth rescue, ATP luminescence. growth rescue, % at 12.5 µM. 340,000 compounds, 0.68% hits; in the data active = growth rescue above about 28%, passing the limit was not always enough;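 also: yeast W303a lacking pdr1 and pdr3 grown in galactose medium; growth measured after three days at 30 °C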
PrPC confirm: confirmation of inhibitors of cell surface human prion protein; AID 743200; 1,500 compounds, 65% hits; shares compounds with PrPC TRFRET; cell surface PrPC level, TR-FRET; inhibition, % at 13.8 µM; in the data active = inhibition above about 25%
LD9 tox: LD9 cell cytotoxicity, PrPc inhibitor counter-screen; shares compounds with PrPC TRFRET; AID 743201; LD9 cells cytotoxicity, luminescence viability; 1,500 compounds, 29% hits; inhibition, % at 13.8 µM; in the data active = inhibition above about 9.5%
Active calls of the source: *; i = inactive; · = no result given.

SMILES | PrP 5UTR inh | SSB-PriA inh | BH1578 lux ind | SARS 3CLpro inh | PrPC TRFRET | PfHsp40 rescue | PrPC confirm | LD9 tox
c1sc(CN2CCNCC2)nc1C1CC1 | · | -9.0 | · | · | · | · | · | ·
O=S(=O)(Nc1cccc(N2CCCS2(=O)=O)c1)c1ccc(F)cc1F | · | 3.0 | · | · | · | · | · | ·
Nc1nc(CN2CCOCC2)cs1 | -27.3 | -20.0 | i | -0.4 | -11.3 | -1.8 | · | ·
COc1nc2ccccc2nc1N1CCC(C(N)=O)CC1 | · | 11.0 | · | · | · | · | · | ·
COc1cccc(NC(=O)CCC2CCN(C(=O)C3CC=CCC3)CC2)c1 (stereo unspecified) | -8.4 | -8.4 | -0.2 | 1.6 | 29.4* | 0.0 | 7.9 | -3.2
Cc1cc2cc(CNC(=O)c3ccc(S(=O)(=O)N4CCCCC4)cc3)ccc2n1C | -3.2 | -7.0 | -0.1 | -3.1 | 39.3* | 0.5 | 21.0 | -7.7
O=C(NCc1ccccc1)C(=O)NCC1(c2ccsc2)CCCC1 | · | -6.0 | · | · | · | · | · | ·
Cc1nn(C2CCS(=O)(=O)C2)c(C)c1N1CCN(C(=O)CCn2cnc3ccccc3c2=O)CC1 (stereo unspecified) | · | 0.0 | · | · | · | · | · | ·
COc1ccc(C(N)c2csc(NC(=O)Nc3ccccc3C(C)(C)C)n2)cc1 (stereo unspecified) | · | · | i | · | 29.9* | · | 6.5 | -6.0
NC(CCc1ccccc1)c1csc(NC(=O)Nc2ccccc2Oc2ccccc2)n1 (stereo unspecified) | · | · | -0.5 | · | 49.6* | · | 33.9* | 3.0
Cc1cc(C)cc(NC(=O)C2CCCN2S(=O)(=O)c2ccc3c(c2)C(C)(C)C(=O)N3C)c1 (stereo unspecified) | -27.6 | -6.7 | -0.2 | -0.1 | 36.6* | 1.8 | 18.7 | -3.7
COC(=O)CCC(=O)Nc1sc(C)c(C)c1C(N)=O | -3.0 | 1.7 | -0.2 | 0.9 | 1.5 | 2.0 | · | ·
Cc1cc2cccc(C)c2nc1SCC(=O)NNC(=O)c1ccco1 | -33.7 | 15.2 | -0.2 | 3.9 | 55.2* | -0.7 | 65.0* | -5.1
O=C(c1cc(C2CC2)on1)N1CCN(c2cc(C(F)(F)F)ncn2)CC1 | · | 2.0 | · | · | · | · | · | ·
CN1C(=O)C(C)(C)c2cc(S(=O)(=O)N3CCCC(C(=O)NCc4ccc(Cl)cc4)C3)ccc21 (stereo unspecified) | -39.3 | -5.4 | -0.1 | -0.6 | 41.3* | -1.1 | 45.4* | -2.0
O=C(Nc1ccccc1)Nc1ccc(-n2ccc(C(F)(F)F)n2)cc1 | -70.0 | -10.5 | i | 1.4 | 26.3* | -0.8 | 22.0 | 9.9*
Cc1cc(C)c2nc(SCC(=O)NNC(=O)c3ccco3)c(C)cc2c1 | -11.8 | -7.9 | 0.1 | 6.4 | 43.5* | -0.1 | 44.7* | -2.1
CN(C)C(=O)c1cc(C(=O)c2ccccc2)c[nH]1 | -16.9 | -6.7 | -0.1 | -2.4 | 4.7 | 0.1 | · | ·
CCS(=O)(=O)N1CCN(c2ccc3nnc(C)n3n2)CC1 | · | -3.0 | · | · | · | · | · | ·
FC(F)(F)c1cnc(N2CCCN(C(=S)Nc3ccccc3)CC2)c(Cl)c1 | -14.5 | -9.1 | 0.2 | 6.5 | 1.2 | 7.5 | · | ·
O=C(c1cc(COc2ccc3ncccc3c2)on1)N1CCCC1 | -2.2 | -4.7 | i | -1.6 | 42.4* | -0.9 | 42.4* | 8.9
CC1CCCN(c2ccc(C(=O)Nc3ccc4c(c3)OCO4)cc2[N+](=O)[O-])C1 (stereo unspecified) | -12.6 | 9.9 | 4.9 | -1.9 | 31.0* | 5.2 | 40.3* | 8.8
CC1CCCN(c2ccc(C(=O)NCc3ccc4c(c3)OCO4)cc2[N+](=O)[O-])C1 (stereo unspecified) | -17.0 | 33.1 | i | 3.9 | -7.2 | 3.5 | · | ·
O=C(O)c1cnc2ccccc2n1 | -6.4 | -5.0 | -3.8 | -5.5 | -9.1 | 0.0 | · | ·
Cc1cc(NC(=O)C(=O)NCC(c2cccc3ccccc23)N2CCCC2)no1 (stereo unspecified) | · | 16.0 | · | · | · | · | · | ·
SMILES | PrP 5UTR inh | SSB-PriA inh | BH1578 lux ind | SARS 3CLpro inh | PrPC TRFRET | PfHsp40 rescue | PrPC confirm | LD9 tox
Cc1ccc(NC(=O)c2cc(S(=O)(=O)N(C)C)ccc2N2CCCC2)cc1S(=O)(=O)N(C)C | 2.3 | 4.3 | i | · | 44.0* | -0.3 | 37.0* | -5.2
CC(C)C(=O)N1CCN(c2ccc(NC(=O)c3ccc([N+](=O)[O-])o3)cc2Cl)CC1 | -74.1 | -11.9 | -0.5 | -0.1 | 35.5* | 3.5 | 11.4 | 98.0*
CCN(CC)S(=O)(=O)c1ccc(C(=O)NCc2ccc3c(c2)cc(C)n3C)cc1 | -17.9 | 20.3 | i | 0.6 | 36.2* | 0.3 | 2.3 | -2.4
CN1C2CCC1C(C(=O)O)C(OC(=O)c1ccccc1)C2 (stereo unspecified) | 1.2 | -0.2 | -0.3 | · | -1.5 | -0.4 | · | ·
O=C(c1cc(=O)c2ccccc2o1)N1CCN(Cc2nc(C3CC3)cs2)CC1 | · | 5.0 | · | · | · | · | · | ·
Cc1cc(S(=O)(=O)NCCOc2ccc3c(c2)OCO3)ccc1F | · | 19.0 | · | · | · | · | · | ·
CN(C)c1ccnc(C(=O)O)c1 | -18.7 | -19.0 | -0.4 | 1.7 | -5.5 | 0.1 | · | ·
CCOC(=O)COc1cccc2c(=O)n(CC(=O)NCc3ccccc3)ccc12 | 52.5 | -5.7 | 0.4 | 0.6 | -2.9 | -1.0 | · | ·
Cc1ccccc1N1C(=O)CC(Sc2nnc(-c3ccccc3)o2)C1=O (stereo unspecified) | 0.1 | -8.8 | · | -1.3 | 30.3* | 4.4 | 21.3 | -2.0
CN(CC(=O)Nc1nc2ccc(S(C)(=O)=O)cc2s1)c1nc2c(F)cccc2s1 | · | 5.0 | · | · | · | · | · | ·
CN(CC(=O)Nc1ccccc1C(F)(F)F)C(=O)c1cc(-c2cccs2)nn1-c1ccccc1 | -12.5 | 0.5 | i | · | 24.5* | · | 49.1* | 0.4
CCS(=O)(=O)N1CC(Oc2cc(C)oc(=O)c2)C1 | · | -7.0 | · | · | · | · | · | ·
Cc1cn2c(=O)c(C(=O)Nc3ccc(F)c(C(F)(F)F)c3)cnc2s1 | · | -1.0 | · | · | · | · | · | ·
Cc1ccc(NC(=O)N2CCc3ccccc32)cc1 | -40.8 | -8.6 | 7.1 | -0.1 | 7.0 | -0.7 | · | ·
CCOC(=O)CNC(=O)CSc1nc2c(C)cccc2cc1CC | -21.1 | -1.5 | -0.5 | 2.6 | 71.3* | 0.3 | 107.4* | -2.1
O=C(Nc1ccc2c(c1)OCO2)c1ccc2sc([C@@H]3O[C@H](CO)[C@@H](O)[C@H]3O)nc2c1 | · | · | -0.3 | · | 25.5* | · | 20.6 | 5.1
CC(NC(=O)c1cc(COc2ccc3ncccc3c2)on1)c1ccc(F)cc1 (stereo unspecified) | -1.4 | 1.5 | i | 4.8 | 32.8* | -0.6 | 34.3* | 11.4*
CCn1c(=O)c(C(=O)NCc2ccccn2)c(O)c2ccccc21 | -10.2 | -6.5 | i | -1.9 | 30.0* | -0.7 | 39.7* | -5.2
Cc1nc(-c2ccccc2Cl)sc1CNC(=O)c1cnn(-c2ccccc2)n1 | · | -18.0 | · | · | · | · | · | ·
CCc1c(C)nc2c(Br)cccc2c1SCCC#N | -5.4 | -22.1 | -0.2 | -1.8 | 64.0* | 0.4 | 89.6* | -4.6
CCCn1cc(C(=O)N2CCC(C(=O)OC)CC2)c2nn(-c3ccccc3)c(=O)c-2c1 | · | -12.0 | · | · | · | · | · | ·
